Source: ChEMBL document CHEMBL3988442, “University of Dundee, Small-Polar-MMV Screening Library” (2021)
For some assays here: Potency and affinity values are given separately.

Legend:
Set-up in all cases: scale not given: direction of the effect not stated beside the values
[1] = biological target: Protein translocase subunit SecA (Escherichia coli (strain K12)) (UniProt P10408); test: Assay to Identify E. coli SecA ATPase Inhibitors; type: functional; conditions: 30 µM
[2] = biological target: T1, Ubiquitin-activating enzyme e1, putative (Leishmania donovani (strain BPK282A1)) (UniProt E9BSI1); test: Leishmania donovani Ubiquitin Activating Enzyme (LdE1); type: functional; conditions: 30 µM
T1 sequence (whole entry): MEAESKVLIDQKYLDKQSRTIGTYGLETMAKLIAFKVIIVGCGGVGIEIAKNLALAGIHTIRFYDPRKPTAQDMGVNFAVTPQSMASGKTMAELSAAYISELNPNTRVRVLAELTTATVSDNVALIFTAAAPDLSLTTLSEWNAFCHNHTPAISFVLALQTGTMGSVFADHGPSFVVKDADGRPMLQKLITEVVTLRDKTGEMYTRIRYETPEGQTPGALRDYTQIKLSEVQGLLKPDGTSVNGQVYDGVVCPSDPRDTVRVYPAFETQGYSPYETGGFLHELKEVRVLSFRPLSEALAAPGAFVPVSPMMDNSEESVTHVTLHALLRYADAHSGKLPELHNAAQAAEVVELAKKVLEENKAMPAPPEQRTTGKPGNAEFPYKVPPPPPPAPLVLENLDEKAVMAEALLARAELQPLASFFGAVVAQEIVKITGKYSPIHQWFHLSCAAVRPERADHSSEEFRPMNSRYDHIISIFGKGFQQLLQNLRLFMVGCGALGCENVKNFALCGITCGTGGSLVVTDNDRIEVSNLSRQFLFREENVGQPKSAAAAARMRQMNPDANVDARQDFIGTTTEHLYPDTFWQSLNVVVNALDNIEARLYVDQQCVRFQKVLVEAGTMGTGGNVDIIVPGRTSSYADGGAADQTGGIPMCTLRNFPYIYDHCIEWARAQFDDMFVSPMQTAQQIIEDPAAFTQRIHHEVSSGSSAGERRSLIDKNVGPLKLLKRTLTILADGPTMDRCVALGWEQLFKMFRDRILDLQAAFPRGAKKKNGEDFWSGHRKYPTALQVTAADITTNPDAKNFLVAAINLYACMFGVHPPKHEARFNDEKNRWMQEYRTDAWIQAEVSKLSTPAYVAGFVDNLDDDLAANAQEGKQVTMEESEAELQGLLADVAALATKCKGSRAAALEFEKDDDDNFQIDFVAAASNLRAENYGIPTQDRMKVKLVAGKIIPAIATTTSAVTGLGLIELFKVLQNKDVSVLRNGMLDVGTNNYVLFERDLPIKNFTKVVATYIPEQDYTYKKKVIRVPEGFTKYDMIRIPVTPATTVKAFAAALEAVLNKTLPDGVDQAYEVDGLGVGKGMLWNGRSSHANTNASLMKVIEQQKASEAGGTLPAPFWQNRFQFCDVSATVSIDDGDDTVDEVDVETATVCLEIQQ

[3] = biological target: AMP-activated protein kinase, AMPK (Homo sapiens) (UniProt P54646+O43741+P54619+Q9UGJ0+Q9Y478+Q13131+Q9UGI9); test: AMP-dependent Kinase enzyme assay. An in vitro enzyme assay that detects ADP turnover that is directly proportional to AMPK activity. This uses naive AMPK that is activated during the assay with MK-8722; type: functional; conditions: 30 µM
[4] = biological target: Sialic acid-binding Ig-like lectin 9 (Homo sapiens) (UniProt Q9Y336); test: Hs-Siglec9 ALPHAscreen SOP 20170721; conditions: 10 µM
Sequence of Sialic acid-binding Ig-like lectin 9 (Homo sapiens) (Q9Y336 whole entry): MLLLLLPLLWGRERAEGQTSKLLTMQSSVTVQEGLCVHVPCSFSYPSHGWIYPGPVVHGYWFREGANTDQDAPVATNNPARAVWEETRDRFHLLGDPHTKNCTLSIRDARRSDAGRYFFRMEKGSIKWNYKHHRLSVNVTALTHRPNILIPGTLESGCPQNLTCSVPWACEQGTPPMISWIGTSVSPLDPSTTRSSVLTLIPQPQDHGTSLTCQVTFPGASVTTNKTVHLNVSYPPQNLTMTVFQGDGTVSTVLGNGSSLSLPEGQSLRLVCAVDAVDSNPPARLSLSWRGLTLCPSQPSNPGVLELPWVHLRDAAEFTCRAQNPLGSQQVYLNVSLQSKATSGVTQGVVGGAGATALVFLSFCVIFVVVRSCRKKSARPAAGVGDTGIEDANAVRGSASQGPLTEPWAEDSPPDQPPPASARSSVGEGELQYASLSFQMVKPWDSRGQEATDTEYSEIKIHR

Trypanosoma cruzi = test: Trypanosoma cruzi phosphomannomutase and mannose-1-phosphate guanylyltransferase assay; type: functional; conditions: 10 µM
[5] = biological target: T2, Arginase-2, mitochondrial (Homo sapiens) (UniProt P78540); test: in vitro enzyme assay to detect the production of urea directly proportional to the activity of Arginase II; type: functional; conditions: 33.3 µM; further: in the data most compounds retested in dose-response had high values
T2 sequence (whole entry): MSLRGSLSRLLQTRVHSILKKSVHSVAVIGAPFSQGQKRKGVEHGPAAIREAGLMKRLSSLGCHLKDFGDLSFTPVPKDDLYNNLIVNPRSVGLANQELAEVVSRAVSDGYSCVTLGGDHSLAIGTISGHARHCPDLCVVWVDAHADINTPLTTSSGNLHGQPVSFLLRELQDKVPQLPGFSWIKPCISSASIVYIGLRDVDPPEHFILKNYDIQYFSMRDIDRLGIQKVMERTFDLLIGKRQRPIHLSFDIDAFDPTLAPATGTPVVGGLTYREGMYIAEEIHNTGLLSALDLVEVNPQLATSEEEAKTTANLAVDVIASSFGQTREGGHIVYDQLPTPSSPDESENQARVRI

[6] = biological target: T3, Proteasome subunit beta (Trypanosoma cruzi) (UniProt O96673); test: Trypanosoma cruzi proteasome chymotrypsin-like activity (TcProtChymo) assay.; further: in the data most compounds retested in dose-response had high values; type: functional; conditions: 9.37 µM
T3 sequence (whole entry): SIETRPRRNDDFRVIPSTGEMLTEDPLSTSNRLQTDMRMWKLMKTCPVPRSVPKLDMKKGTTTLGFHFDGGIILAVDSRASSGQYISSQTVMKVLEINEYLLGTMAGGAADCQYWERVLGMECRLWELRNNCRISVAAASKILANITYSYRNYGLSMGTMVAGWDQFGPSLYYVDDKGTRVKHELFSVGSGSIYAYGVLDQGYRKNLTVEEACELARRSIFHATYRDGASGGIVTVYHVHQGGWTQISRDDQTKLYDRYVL

Homo sapiens = organism: Homo sapiens; test: To identify inhibition of the IFN signalling (Jak-Stat) pathway via expression of an eGFP reporter gene under the control of an IFN-stimulated response element (ISRE) containing MxA promoter.; type: functional; conditions: 30 µM
[7] = biological target: T4, Tyrosyl-tRNA synthetase, putative (Trypanosoma cruzi (strain CL Brener)) (UniProt Q4DSP6); test: Trypanosoma cruzi tyrosyl tRNA synthetase (TcYRS) _High Tyrosine SOP; type: functional; conditions: 30 µM; further: in the data most compounds retested in dose-response had high values
T4 sequence (whole entry): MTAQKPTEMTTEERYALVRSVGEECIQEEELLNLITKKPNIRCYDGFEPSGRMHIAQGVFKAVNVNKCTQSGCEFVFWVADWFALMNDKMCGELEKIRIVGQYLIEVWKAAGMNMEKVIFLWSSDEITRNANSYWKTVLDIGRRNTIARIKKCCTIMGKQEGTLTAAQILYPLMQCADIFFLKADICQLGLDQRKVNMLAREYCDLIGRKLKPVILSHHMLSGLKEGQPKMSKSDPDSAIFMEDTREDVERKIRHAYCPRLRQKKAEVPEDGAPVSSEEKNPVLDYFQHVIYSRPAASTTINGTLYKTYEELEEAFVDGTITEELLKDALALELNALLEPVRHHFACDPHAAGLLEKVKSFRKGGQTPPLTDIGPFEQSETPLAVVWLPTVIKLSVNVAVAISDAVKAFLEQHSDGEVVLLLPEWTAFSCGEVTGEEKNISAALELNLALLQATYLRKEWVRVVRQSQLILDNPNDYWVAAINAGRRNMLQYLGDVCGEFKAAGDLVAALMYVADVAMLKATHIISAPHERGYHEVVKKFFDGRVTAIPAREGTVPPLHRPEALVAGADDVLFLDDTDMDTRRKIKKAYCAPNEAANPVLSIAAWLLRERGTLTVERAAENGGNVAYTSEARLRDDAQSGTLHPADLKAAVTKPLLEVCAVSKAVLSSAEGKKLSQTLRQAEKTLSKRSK

[8] = biological target: T4, Tyrosyl-tRNA synthetase, putative (Trypanosoma cruzi (strain CL Brener)); test: Trypanosoma cruzi tyrosyl tRNA synthetase (TcYRS) SOP; type: functional; conditions: 30 µM
[9] = biological target: Chromo domain-containing protein 1 (Saccharomyces cerevisiae (strain ATCC 204508 / S288c) (Baker's yeast)) (UniProt P32657); test: ScCHD-1 Enzyme Inhibition Assay; type: functional; conditions: 30 µM; further: in the data most compounds retested in dose-response had high values
Sequence of Chromo domain-containing protein 1 (Saccharomyces cerevisiae (strain ATCC 204508 / S288c) (Baker's yeast)) (P32657 whole entry, the tested form may be a part): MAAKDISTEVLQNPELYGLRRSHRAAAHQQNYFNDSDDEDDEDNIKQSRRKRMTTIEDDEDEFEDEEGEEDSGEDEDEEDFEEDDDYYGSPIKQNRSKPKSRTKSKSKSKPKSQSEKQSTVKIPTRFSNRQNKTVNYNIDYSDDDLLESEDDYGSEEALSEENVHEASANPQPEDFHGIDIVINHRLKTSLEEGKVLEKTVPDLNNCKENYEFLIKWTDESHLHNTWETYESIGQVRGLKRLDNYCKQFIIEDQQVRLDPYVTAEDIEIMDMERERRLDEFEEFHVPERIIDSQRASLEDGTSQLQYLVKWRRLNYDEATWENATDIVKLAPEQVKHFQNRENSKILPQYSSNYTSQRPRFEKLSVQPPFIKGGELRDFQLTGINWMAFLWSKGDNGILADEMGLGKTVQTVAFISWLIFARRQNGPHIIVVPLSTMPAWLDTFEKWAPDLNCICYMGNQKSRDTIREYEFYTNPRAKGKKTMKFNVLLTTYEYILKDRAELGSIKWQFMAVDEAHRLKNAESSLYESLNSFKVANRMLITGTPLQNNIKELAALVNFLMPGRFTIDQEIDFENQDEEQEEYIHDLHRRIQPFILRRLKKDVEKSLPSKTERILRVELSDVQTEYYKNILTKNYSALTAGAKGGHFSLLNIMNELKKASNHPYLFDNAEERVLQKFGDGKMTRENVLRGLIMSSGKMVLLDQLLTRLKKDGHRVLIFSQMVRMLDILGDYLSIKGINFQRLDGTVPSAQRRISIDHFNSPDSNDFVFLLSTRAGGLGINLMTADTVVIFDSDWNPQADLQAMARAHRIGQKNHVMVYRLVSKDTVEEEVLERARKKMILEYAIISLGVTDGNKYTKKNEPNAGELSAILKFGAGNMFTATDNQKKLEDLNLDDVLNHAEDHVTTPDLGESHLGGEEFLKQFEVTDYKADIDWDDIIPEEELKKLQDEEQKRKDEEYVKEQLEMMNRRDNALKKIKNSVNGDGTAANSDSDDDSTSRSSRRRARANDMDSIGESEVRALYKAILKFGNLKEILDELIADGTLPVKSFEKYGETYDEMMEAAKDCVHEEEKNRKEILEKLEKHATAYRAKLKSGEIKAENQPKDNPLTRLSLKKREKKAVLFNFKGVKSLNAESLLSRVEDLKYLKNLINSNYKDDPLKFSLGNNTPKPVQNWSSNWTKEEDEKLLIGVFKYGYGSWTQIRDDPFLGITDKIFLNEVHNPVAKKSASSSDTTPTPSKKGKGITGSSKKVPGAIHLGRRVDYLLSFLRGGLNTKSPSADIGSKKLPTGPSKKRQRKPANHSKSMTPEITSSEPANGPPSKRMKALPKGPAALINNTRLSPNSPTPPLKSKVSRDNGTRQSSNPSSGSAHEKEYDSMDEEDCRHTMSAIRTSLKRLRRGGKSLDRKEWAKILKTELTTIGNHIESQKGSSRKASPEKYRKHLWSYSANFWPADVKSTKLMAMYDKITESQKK

Sequence of Protein translocase subunit SecA (Escherichia coli (strain K12)) (P10408 whole entry): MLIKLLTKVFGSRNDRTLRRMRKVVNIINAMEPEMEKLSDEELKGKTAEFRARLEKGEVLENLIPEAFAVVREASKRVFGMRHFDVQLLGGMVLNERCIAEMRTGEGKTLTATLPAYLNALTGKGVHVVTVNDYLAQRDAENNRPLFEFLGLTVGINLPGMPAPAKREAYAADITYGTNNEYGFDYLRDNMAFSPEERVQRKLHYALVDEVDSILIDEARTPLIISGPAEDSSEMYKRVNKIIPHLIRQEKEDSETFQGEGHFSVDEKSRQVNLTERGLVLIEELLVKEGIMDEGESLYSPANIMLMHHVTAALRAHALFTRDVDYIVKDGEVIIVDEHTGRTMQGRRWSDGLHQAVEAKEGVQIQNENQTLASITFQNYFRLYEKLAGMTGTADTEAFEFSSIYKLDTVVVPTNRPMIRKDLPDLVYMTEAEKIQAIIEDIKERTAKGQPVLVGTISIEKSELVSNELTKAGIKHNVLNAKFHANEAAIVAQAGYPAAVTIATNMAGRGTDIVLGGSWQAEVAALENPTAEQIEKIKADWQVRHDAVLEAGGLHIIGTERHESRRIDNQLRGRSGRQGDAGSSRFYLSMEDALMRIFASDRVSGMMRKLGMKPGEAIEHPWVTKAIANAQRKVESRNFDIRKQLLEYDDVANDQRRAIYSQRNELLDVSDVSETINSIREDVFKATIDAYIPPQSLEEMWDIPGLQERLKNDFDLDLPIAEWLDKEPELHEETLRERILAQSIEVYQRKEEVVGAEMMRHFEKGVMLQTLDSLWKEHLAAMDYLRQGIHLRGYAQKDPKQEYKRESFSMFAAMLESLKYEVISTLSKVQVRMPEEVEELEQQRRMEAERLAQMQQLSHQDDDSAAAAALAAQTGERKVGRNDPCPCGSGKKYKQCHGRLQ

Row | Structure (SMILES) | Percent Effect [1] | Percent Effect [2] | Percent Effect [3] | Percent Effect [4] | Percent Effect (Trypanosoma cruzi) | Percent Effect [5] | Percent Effect [6] | Percent Effect (Homo sapiens) | Percent Effect [7] | Percent Effect [8] | Percent Effect [9]
1 | NC(=O)N1CCC2(CCN(Cc3cccc(F)c3)CC2)CC1 | -2.86% | 5.2% | -0.226% | 14.9% | 1.67% | -9.65% | 14.3% | 5.51% | 5.38% | 11.1% | -1.58%
2 | Cc1cc(C2CCCN(C(=O)CN3CCN(C)CC3)C2)n[nH]1 (configuration not stated) | -0.557% | 13.5% | -4.16% | 2.41% | 2.32% | -4.25% | 16.9% | 16.2% | 6.93% | 18.3% | -5.49%
3 | COc1c(CNC2CCN(C(C)(C)C)CC2)c(C(C)C)nn1C | -3.54% | 10.5% | -6.9% | -3.36% | 6.07% | -2.52% | 4.65% | -8.8% | 12.3% | 16.1% | -1.24%
4 | COc1ccc(CN(C)Cc2nc3c(cnn3C)c(=O)[nH]2)cc1OC | -1.17% | 13.9% | 4.17% | 3.18% | -3.18% | 2.8% | 16.5% | 11.6% | 7.29% | 7.59% | -3.45%
5 | Cc1nc(CN2CCCN(C(=O)c3ccccn3)CC2)oc1C | -1.98% | 7.79% | 0.524% | -0.904% | -0.686% | 4% | 10.8% | 33% | 2.86% | 11.8% | -5.21%
6 | CN(C)Cc1ccnc(C2CCCN2Cc2ccncc2)n1 (configuration not stated) | -4.54% | 9.46% | -5.08% | 2.14% | 6.72% | -4.41% | 4.21% | 7.82% | 3.23% | 11.7% | -20.6%
7 | CNC(=O)[C@@]12CCC3(CCN(S(C)(=O)=O)CC3)[C@@H]1CN(S(C)(=O)=O)C2 | -2.26% | 13.5% | -10.4% | 2.21% | -3.81% | 0.248% | 6.78% | 9.73% | 1.07% | 11.1% | 1.21%
8 | CC(Cn1cccn1)NC(=O)N(C)Cc1ccc(Cl)s1 (configuration not stated) | -7.83% | 2.53% | -3.14% | 9.63% | 7.27% | -8.37% | 0.409% | 2.27% | -1.48% | 3.8% | -2.46%
9 | Cc1cccc(C(=O)Nc2ccc(OC3CCN(C)CC3)cc2)c1 | -3.56% | 7.79% | 6.98% | 12% | 7.57% | 22.1% | 7.82% | -1.95% | 5.38% | 13.6% | -8.12%
10 | Cc1cncc(C(=O)N2CCCCC2c2nc(C)cs2)c1 (configuration not stated) | -4.34% | -36.4% | -2.13% | 4.39% | 8.99% | 3.92% | 9.29% | 16.2% | 9.71% | 21.9% | -10.7%
11 | Cn1ccc2c(C(=O)N3CCC(C(N)=O)CC3)cccc21 | 0.857% | 14.7% | 2.71% | -1.54% | -4.13% | -9.68% | 13.1% | 7.15% | 8.47% | 17.9% | -10.7%
12 | O=C(c1ccccn1)N1CCCC(c2nccn2Cc2ccncc2)C1 (configuration not stated) | -1.27% | 2.74% | -0.242% | 0.902% | 2.94% | 0.909% | 19.7% | 3.55% | 10.8% | 10% | -14%
13 | CC(C)c1nccn1CCCNC(=O)c1ccc(N(C)C)nc1 | -2.99% | 8% | -4.43% | 14% | 3.21% | 13.5% | 6.97% | 13.7% | 1.64% | 8.64% | -5.17%
14 | Cn1ccnc1CN1CCCCC1Cn1cccn1 (configuration not stated) | -4.99% | 3.8% | 0.666% | 3.72% | 0.718% | 0.215% | -1.03% | 4.51% | 6.25% | 10.1% | -20.8%
15 | COc1cccc(CNC(=O)C(c2cccc(F)c2)N2CCOCC2)c1 (configuration not stated) | -6.42% | 18.4% | -1.09% | 6.14% | 2.82% | -5.92% | 4.12% | 5.78% | 6.38% | 18.2% | -11.1%
16 | Cc1noc(Cl)c1CCC(=O)N1CCC(CC(N)=O)CC1 | -6.39% | 18.4% | -6.93% | 6.68% | 6.63% | -3.96% | 13.6% | 10.4% | 4.43% | 18.5% | -7.5%
17 | Cc1nc(N2CCCC2)nc2c1CCN(C(=O)C1CCCC1)CC2 | -2.37% | 4% | 0.866% | 2.33% | -3.54% | -4.4% | 15.2% | -11.3% | 9.52% | 10.3% | -6.44%
18 | Cc1nc(C)n(CC2CCCN(CCc3ccccn3)C2)n1 (configuration not stated) | -8.02% | 13.9% | -5.61% | -6.83% | 2.36% | -1.07% | 1.2% | 3.25% | 3.12% | 15.2% | -36.4%
19 | Cn1c(CN2CCN(CC3CC3)CC2)nnc1C1CCC1 | -8.27% | 0% | -14% | 5.49% | -0.392% | -1.36% | 4.44% | -5.43% | -2.15% | 0% | -2.31%
20 | O=S(=O)(NCC1(O)CCOc2ccccc21)c1cccs1 (configuration not stated) | -8.36% | 0% | 3.61% | -4.67% | -3.72% | -0.455% | 5.86% | 8.26% | 1.07% | 5% | 0.9%
21 | Nc1nc(CN2CCCC(Cn3cncn3)C2)nc2ccccc12 (configuration not stated) | 1.55% | -2.7% | -3.95% | 9.62% | 3.06% | -2.03% | -5.92% | 3.26% | 4.95% | 6.1% | 1.99%
22 | CN(c1ccc(C(C)(C)C)cc1)S(=O)(=O)c1cc(C(=O)O)cs1 | -2.58% | -2.7% | -8.07% | 8.29% | -3.11% | 2.4% | -1.08% | -8.15% | -1.48% | 1.24% | 1.18%
